# Experimental data as given in PubChem BioAssay (NCATS).
# Inconclusive results are not listed. A call without a number means that no potency is given here. Activity calls are given as the source filed them. The call rests on the fitted dose curve; in most records, active means well fitted cell-killing curve with a large enough effect; inconclusive means small, poorly fitted or top-dose-only effect, or effect the other way; inactive means flat fitted curve, though single readings scatter.
# Test system: HeLa
# Test: Primary qHTS to identify gynecologic anti-cancer compounds using libraries of approved drugs and bioactive compounds (AID 1345084); further: nearly all actives have a fitted effect of over 55% in size
# Details: Gynecologic cancer cell panel viability, ATPlite luminescence, 48 h; series mostly up to 57.5 µM
# Summary of the method: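 ATP-based viability (ATPlite), 1,000 cells/well, 16 h pre-incubation, 48 h compound at 37 C, 5% CO2, 15 min RT before read.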
# Potency means the concentration at half of the fitted maximal effect.
row,Structure (SMILES),Potency
1,CN1C(=O)C(Cc2c[nH]c3ccccc23)NC1=S (configuration not stated),inactive
2,Cc1ccc2c(c1)c1c(n2CCc2ccc(C)nc2)CCN(C)C1,inactive
3,Cc1c(C(=O)Nc2ccc(N3C[C@@H](C)O[C@@H](C)C3)nc2)cccc1-c1ccc(OC(F)(F)F)cc1,inactive
4,CN(C)CCN(Cc1ccc(Cl)cc1)c1ccccn1,inactive
5,O=C(CO)N1CCC(c2[nH]nc(-c3ccc(Cl)cc3)c2-c2ccncn2)CC1,inactive
6,CC1=C(C(=O)Nc2cc3cn[nH]c3cc2F)C(c2ccc(C(F)(F)F)cc2)CC(=O)N1 (configuration not stated),inactive
7,CC(C)(C)c1nc(-c2cccc(NS(=O)(=O)c3c(F)cccc3F)c2F)c(-c2ccnc(N)n2)s1,inactive
8,COc1nccc(-c2c(-c3ccc(F)cc3)ncn2C2CCC(O)CC2)n1 (configuration not stated),inactive
9,Nc1ccc(-c2ccc3ncc4ccc(=O)n(-c5cccc(C(F)(F)F)c5)c4c3c2)cn1,2.51 µM (active)
10,CC(C)(O)CC(=O)NCCn1ccc2ncnc(Nc3ccc(Oc4cccc(C(F)(F)F)c4)c(Cl)c3)c21,inactive
11,CN1c2ccccc2C(=O)N2CCc3c([nH]c4ccccc34)C21 (configuration not stated),7.94 µM (active)
12,COc1ccc(-c2ccc3ncc4c(c3c2)n(-c2ccc(N3CCNCC3)c(C(F)(F)F)c2)c(=O)n4C)cn1,1.12 µM (active)
